Rows were chosen to be rich in hits. Some 2.3% of all compounds tested hit in one or more screens of this group.
MCL1 BIM primary: disrupts human MCL1 binding to BIM-BH3 peptide. GST-MCL1 / FITC-Bim-BH3 fluorescence polarization. inhibition, % at 10.9 µM. 320,000 tested, 0.68% active. AID 2057;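 active = inhibition above the mean inhibition of all tested compounds plus 3 SD, set per campaign, cut at about 40% in these data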;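 note: higher means more loss of mP so more displacement of Bim peptide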
Target sequence (Q07820 whole entry, looked up): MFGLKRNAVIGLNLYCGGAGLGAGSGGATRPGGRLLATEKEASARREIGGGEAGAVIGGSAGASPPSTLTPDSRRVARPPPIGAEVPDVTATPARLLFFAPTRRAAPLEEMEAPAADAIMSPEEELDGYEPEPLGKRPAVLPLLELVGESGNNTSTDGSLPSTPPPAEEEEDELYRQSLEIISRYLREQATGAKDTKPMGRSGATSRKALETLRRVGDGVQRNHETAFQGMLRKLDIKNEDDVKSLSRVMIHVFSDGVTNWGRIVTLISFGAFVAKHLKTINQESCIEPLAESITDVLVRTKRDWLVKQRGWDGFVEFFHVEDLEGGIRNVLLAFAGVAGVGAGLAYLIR
Mcl1-Noxa inh: Mcl-1/Noxa interaction inhibition | TR-FRET Mcl-1/Noxa peptide binding, 2 h | Q07820 | 220,000 tested, 1.5% active | AID 1022 | inhibition, % at 21.7 µM;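 active = compounds that cut the protein-peptide binding signal by more than 50% relative to plate controls in a single-dose test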;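 note: His-tagged Mcl-1 with rhodamine Noxa BH3 peptide and terbium anti-His antibody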
BCLXL inh: Bcl-xL (human) inhibition | inhibition, % at 10.9 µM | GST-Bcl-xL / FITC-Bim BH3 peptide fluorescence polarization | 320,000 tested, 0.7% active;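 active = inhibition above the mean of all tested compounds plus 3 SD, cutoff set per campaign, cut at about 30% in these data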;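 note: inhibitors lower millipolarization by displacing the labeled peptide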
Target sequence (Q07817 whole entry, looked up): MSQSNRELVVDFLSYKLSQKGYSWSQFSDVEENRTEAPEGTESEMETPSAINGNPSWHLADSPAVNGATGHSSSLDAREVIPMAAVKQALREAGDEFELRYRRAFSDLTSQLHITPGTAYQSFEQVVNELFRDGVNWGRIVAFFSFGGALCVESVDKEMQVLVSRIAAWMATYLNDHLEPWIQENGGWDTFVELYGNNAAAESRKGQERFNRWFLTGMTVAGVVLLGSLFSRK
Mcl1 Bid PPI: disrupts binding of human Mcl-1 to Bid peptide. TR-FRET Mcl-1/Bid-Dy647 peptide binding, 1536-well. 220,000 tested, 0.97% active. inhibition, % at 21.7 µM;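 active = compounds that cut the binding signal by more than half at the single screening dose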;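 note: His-tagged Mcl-1 with europium anti-His antibody binding Bid BH3 peptide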
GLD-1 RNA inh: GLD-1-TGE RNA interaction inhibition (C. elegans). Q17339. purified GLD-1 + fluorescein TGE RNA, fluorescence polarization. inhibition, % at 5.96 µM. 320,000 tested, 0.44% active;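 active = percent inhibition above a per-plate cutoff, the plate mean of test compounds plus 3 SD, cut at about 30% in these data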
Mcl-1 Bim block: human Bim-Mcl-1 interaction inhibition. inhibition, % at 10 µM. Bead-based flow cytometry, Bim peptide-Mcl-1 binding. 190,000 tested, 0.1% active. AID 1009; in the data active = inhibition above about 40%
A number is an active result; . = inactive; / = no result shown.

SMILES | MCL1 BIM primary | Mcl1-Noxa inh | BCLXL inh | Mcl1 Bid PPI | GLD-1 RNA inh | Mcl-1 Bim block
O=C(O)c1ccc2c(=O)n3c(nc2c1)/C(=C/c1ccc(C(F)(F)F)cc1)CC3 | . | / | . | / | . | /
CCn1c(CSc2nnc(-c3ccncc3)n2CCOC)nc2cc(C(=O)O)ccc21 | . | . | . | . | . | .
N#Cc1ccc(CO/N=C/c2ccccc2)cc1 | . | . | . | 89 | . | .
O=c1nc2c(O)cccn2c2c1c(=O)[nH]c1ccccc12 | / | 61 | / | . | / | .
Cc1ccc(NC2c3ncccc3C(=O)N2Cc2ccc(F)cc2)cc1 (stereo not drawn) | . | . | . | 51 | . | .
O=C(CN1C(=O)C2C3C=CC(C3)C2C1=O)NCCN1CCCc2ccccc21 (stereo not drawn) | . | . | . | . | . | .
O=C(COC(=O)c1ccc2ccccc2c1)NCCCc1ccccc1 | . | . | . | 81.0 | . | .
CCCn1c(SCC(=O)Nc2ccc(F)c(Cl)c2)nc(O)cc1=O | / | / | / | / | . | /
CC(=O)C1=C(C)NC(=O)NC1c1ccc(Cl)cc1 (stereo not drawn) | . | 54 | . | . | . | .
COc1cccc2cc(C(=O)CS(=O)(=O)c3ccc(Cl)cc3)c(=O)oc12 | . | / | . | / | . | /
Cc1ccc(NC(=O)c2ccc3c(c2)C(=O)N(c2cc(C)ccc2C)C3=O)nc1 | . | / | . | / | . | /
CCN(CC)c1ccc(NC(=O)Cn2cc3c(n2)CCC(C)C3)c(C)c1 (stereo not drawn) | . | 60.7 | . | . | . | .
COc1cc2[nH]c(=O)n(CCC(=O)N3CCN(c4cccc(C)c4C)CC3)c(=O)c2cc1OC | . | . | . | 53.7 | . | .
COc1ccc(CNC(=O)CNC(=O)N2CC(=O)Nc3ccccc32)cc1 | . | / | . | / | . | /
O=C(Nc1cccc2nsnc12)c1ccc(-c2ccc(Br)cc2)o1 | . | . | . | 63 | . | .
O=C(O)CC12CC3CC(C1)CC(n1ncc(NCc4ccccc4Cl)c(Cl)c1=O)(C3)C2 | . | . | . | 56.6 | . | /
COc1cccc(NC(=O)COC(=O)C2C3CC4OC(=O)C2C4C3)c1 (stereo not drawn) | . | / | . | / | . | /
O=C(CSc1nc(C2CC2)nc2ccccc12)N1CCCCC1 | . | / | . | / | . | /
COC(=O)CCC(=O)OC1(C)C(=O)C2=CN(CCCCO)C(c3ccc(OC)cc3)=CC2=C(Br)C1=O (stereo not drawn) | 40.2 | / | 31.7 | / | . | /
CCCOC(=O)c1sc2nc3c(cc2c1N)C(=O)CCC3 | . | . | . | . | . | .
COc1cc(/C=N/NC(=O)c2ccccc2)ccc1O | . | . | . | . | . | .
CN(C)c1ccc(NS(=O)(=O)c2ccc(-c3csnn3)cc2)cc1 | . | . | . | . | . | /
COc1cnc(-c2ccccn2)nc1Sc1ccc(F)cc1 | . | . | . | . | . | .
O=[N+]([O-])c1cc([N+](=O)[O-])c2c(=Nc3ccccc3)n(-c3ccccc3)n(O)c2c1 | . | 62 | . | . | . | .
O=C(Nc1ccccn1)c1ccc([N+](=O)[O-])cc1Cl | . | . | . | 94 | . | .
SMILES | MCL1 BIM primary | Mcl1-Noxa inh | BCLXL inh | Mcl1 Bid PPI | GLD-1 RNA inh | Mcl-1 Bim block
CC1CCCC(C)N1CC(O)COCc1ccccc1F (stereo not drawn) | . | / | . | / | . | /
CC(C)n1cnc2cc(NCc3ccco3)ccc21 | . | 52.0 | . | . | . | .
CN(C)c1ccc(NC(=O)Nc2ccc3snnc3c2)cc1 | . | 93 | . | . | . | .
O=C(O)c1ccc(OCCOc2ccccc2)cc1 | . | . | . | . | . | /
CC(=O)c1ccc(N2CCN(C(=O)C3CCCN(S(=O)(=O)c4c(C)[nH]c(=O)[nH]c4=O)C3)CC2)cc1 (stereo not drawn) | . | . | . | . | . | .
Cc1ccsc1C(=O)OCC(=O)N1CCOCC1 | . | . | . | 67 | . | .
COc1cc(/C=C2\SC(=O)N(Cc3ccc(F)cc3)C2=O)cc([N+](=O)[O-])c1O | / | 97 | / | . | / | .
CN=Cc1nc(-c2ccccc2)oc1O | . | . | . | . | . | /
NC1=NC(=Nc2cccc(S(N)(=O)=O)c2)c2ccccc21 | . | . | . | . | . | /
CC(C)Cc1c2c([nH]c(=S)c1C#N)CCCC2 | . | 50.9 | . | . | . | .
COCCCNC(=O)c1cc2c(=O)n3cc(C)ccc3nc2nc1NCC1CCCO1 (stereo not drawn) | . | . | . | 66 | . | .
COC(=O)c1ccc(Oc2ccc(C(F)(F)F)cn2)cc1 | . | . | . | . | . | .
CC(=O)c1sc(NC(=O)COc2ccccc2)nc1C | . | . | . | . | . | .
CC1(C)Cc2c(c(-c3ccco3)nc3sc4c(NCCN5CCOCC5)ncnc4c23)CO1 | . | 63 | . | . | . | .
Cc1oc2cc(O)ccc2c(=O)c1-c1ccccc1 | . | . | . | . | . | .
COC(=O)CCC(=O)OC1(C)C(=O)C2=CN(C(CO)CO)C(c3ccc(OC)cc3)=CC2=C(Br)C1=O (stereo not drawn) | 39.9 | . | 38.2 | . | . | /
CC1CC(C)(C)OC(C[N+]2(C)CCCCC2)O1 (stereo not drawn) | . | . | . | . | . | /
COc1ccc(NC(=O)c2oc3ccccc3c2NC(=O)C2CC2)cc1 | . | . | . | . | . | .
CCOC(=O)c1c(N)sc(N)c1C(=O)OCC | . | 69 | . | . | . | .
CN(C)C(=O)c1cccn1-c1ncc(C(F)(F)F)cc1Cl | . | . | . | . | . | .
COC(=O)c1ccc(COc2ccc(/C=N/Nc3nc(C)cc(=O)[nH]3)cc2)cc1 | . | 54.8 | . | . | . | /
FC(F)c1nc2ccccc2[nH]1 | . | . | . | . | . | .
CCOC(=O)c1c(N)sc(=S)c2c1CCC2 | 46 | 57 | 37 | 54 | . | .
CCC(C)c1ccc(NC(=O)c2cccnc2)cc1 (stereo not drawn) | . | . | . | . | . | .
OCCN1CCN(CC(O)COCc2ccc3c(c2)OCO3)CC1 (stereo not drawn) | . | . | . | . | . | .
Cc1ccc2nc3c(cc(C(N)=S)c(=N)n3CCCOC(C)C)c(=O)n2c1 | . | . | 39 | . | . | .
Cc1csc(=O)n1CC(=O)Nc1nc2ccccc2s1 | . | / | . | / | . | /
O=C(/C=C/c1ccco1)NCC1OCCc2ccccc21 (stereo not drawn) | . | 62.0 | . | . | . | /
NC(=O)c1ccccc1Nc1nc2nc3ccccc3c(=O)n2cc1Br | . | . | 31.1 | . | . | /
CC1=C(C(=O)OCC(C)C)C(c2cc3c(cc2Br)OCO3)NC(=O)N1C (stereo not drawn) | . | . | . | . | . | .
